Results on 90 compounds are retold here after PubChem BioAssay AID1259415 (National Center for Advancing Translational Sciences (NCATS), 2018).

SMILES strings stand for the structures. Values joined by “and” are separate entries in the source; they are usually repeats but may differ in a detail not shown here. Equal entries are not always repeated. About 18,000 (4.4%) of roughly 410,000 compounds were called active. Another 7% or so got no clear call; they are omitted. Cut-off read from the data, not from the text of the source: active = activity change below about -60%; inconclusive = no clear call, values can overlap the other calls; inactive = above about -39%. Shown is part of a subset that was picked to be rich in actives. The source holds several records for some structures; these can differ, active in one and inactive in another.
% is set by controls: 0 for no effect and ±100 for the full control effect.

This assay in a line: qHTS Assay for inhibitors of the human cytomegalovirus (HCMV). The following applies: HFF cells, HCMV-luciferase reporter, 72 h; at 57.5 µM; stronger effect = lower value. An outline of the steps: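 After 16 h attachment at 37C, HFF cells received test compound and HCMV-luciferase (1 PFU/cell); reporter luminescence read 72 h later, data normalized against buffer-only and known inhibitor Salinomycin.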
On the technique in general: qHTS replaces the single test concentration by a dilution series.
For the compound `Cc1c(C)c(C)c(S(=O)(=O)N2CCC3(CC2)OCCO3)c(C)c1C`, the activity change, negative = inhibition is -6.48% (inactive).
As to `Cc1ccc(CN2COc3cc(C)c4c(oc(=O)c5ccccc54)c3C2)cc1`, the activity change, negative = inhibition was 8.87% (inactive).
On to `COc1ccc(CCNC(=O)Cn2c(=O)n(-c3ccccc3)c(=O)c3c(C)c(C)sc32)cc1OC`, for which the activity change, negative = inhibition was -11.6% (inactive).
To `Cc1ccc(C(=O)NNC(=O)OC(C)(C)C)c(Cl)c1` belongs -10.9% (inactive).
Take `Cc1ccc(S(=O)(=O)N2CCN(Cc3cccc(C)c3O)CC2)cc1`: the activity change, negative = inhibition is -3.34% (inactive).
To `CCCN(CC(=O)Nc1ccccc1C)C(=O)c1ccc(OCC(=O)N2CCOCC2)c(OCC)c1` belongs 0.271% (inactive); to `Cc1ccccc1OCCC(=O)Nc1c(C)n(C)n(-c2ccccc2)c1=O`, -31.3% (inactive); to `Cc1onc(-c2ccccc2Cl)c1C(=O)N(Cc1ccc(N(C)C)cc1)C(C)C`, -25.9% (inactive).
As to `CCOc1ccccc1NC(=O)CN1CCN(S(=O)(=O)c2ccc(Br)cc2)CC1`, the activity change, negative = inhibition was -1.48% (inactive).
Regarding `CCCNC(=O)c1ccc(N2CCC3(CC2)CC(c2ccc(Cl)cc2)=NO3)c([N+](=O)[O-])c1`, the activity change, negative = inhibition is -72.5% (active).
On to `CCCN(CCC)CCCNC(=O)Cn1ncc2c3ccccc3n(Cc3ccccc3)c2c1=O`, for which the activity change, negative = inhibition is -11.9% (inactive).
To `CCCC(=O)N1CCN(c2nc3c(OC)ccc(C)c3s2)CC1` belongs 0.538% (inactive); to `COc1ccc(-c2cc(-c3ccc(F)cc3)nc3c2COc2ccccc2-3)cc1`, -6.64% (inactive).
Take `CCOC(=O)c1nnn(-c2nonc2-n2cccc2)c1CN1CCOCC1`: the activity change, negative = inhibition was -19.5% (inactive).
For `Cc1ccc2nc(NC(=O)c3nc(SCc4ccccc4F)ncc3Cl)sc2c1`, the activity change, negative = inhibition is 16.7% (inactive).
To `Cc1cc(NS(=O)(=O)c2ccc3oc(=O)c4ncn(C)c4c3c2)ccc1Br` belongs -24.9% (inactive).
As for `CC(Sc1ccc(S(=O)(=O)N2CCN(C)CC2)cn1)C(=O)NC1CCCC(C)C1C` (stereo not given), the figure is -4.06% (inactive).
To `NC(=O)c1ccc(NC(=O)COC(=O)C(Cc2ccccc2)NC(=O)c2ccccc2)cc1` (stereo not given) belongs 10.9% (inactive).
As for `CCCN(CCC)c1c([N+](=O)[O-])c(=O)oc2ccccc12`, the activity change, negative = inhibition is -7.74% (inactive).
Take `FC(F)(F)c1nnc2c3ccccc3c(Cl)nn12`: the activity change, negative = inhibition was -86.4% (active).
For `Cc1cc(Br)ccc1NC(=O)Cn1cnc2sc(C)c(S(=O)(=O)N3CCN(C)CC3)c2c1=O`, the activity change, negative = inhibition is 0.161% (inactive).
`Cn1c2ccccc2c(=O)c2c(=O)n(Cc3ccco3)c(COc3ccccc3)nc21`: the activity change, negative = inhibition was -81.5% (active).
To `CCOC(=O)c1ccn(S(=O)(=O)c2ccc(C)cc2)c1-c1ccccc1` belongs -18.7% (inactive); to `CC(=O)c1ccc(N2CCN(C(=O)c3ccc4nc[nH]c4c3)CC2)cc1`, -12% (inactive); to `CCOC(=O)Nc1ccc2c(c1)N(C(=O)CN1CCN3CCCC3C1)c1ccccc1CC2` (stereo not given), 74.9% (inactive).
As for `Cc1ccc(NC(=O)CN2c3ccccc3S(=O)(=O)c3ccccc32)cc1F`, the figure is 18.3% (inactive); as for `CCCCCCCCCCCCC(NC(C)=O)(C(=O)OCC)C(=O)OCC`, 12.4% (inactive).
As to `COc1ccc(CNc2c(CO)cnc3c2cnn3C)cc1`, the activity change, negative = inhibition was -66.6% (active).
`COc1ccc(CNC(=O)CS(=O)Cc2nc(-c3cccc(C)c3)oc2C)cc1` (stereo not given): the activity change, negative = inhibition is -7.8% (inactive).
In the case of `Cc1ccc(OC(=O)CSc2nnc(-c3cccs3)o2)cc1`, the activity change, negative = inhibition was 3.01% (inactive).
To `O=C(NCCN1C(=O)S/C(=C\c2cccnc2)C1=O)c1ccc(S(=O)(=O)N2CCCC2)cc1` belongs 3.64% (inactive).
To `Nc1cc(N2CCCCCC2)c2nonc2c1[N+](=O)[O-]` belongs -24.1% (inactive); to `O=S(=O)(c1ccc2nc(NCc3ccccc3Cl)ccc2c1)N1CCCCC1`, -22.2% (inactive).
As for `COc1ccc(Cl)cc1N(C)C(=O)c1cc2c(=O)oc3ccc(C)cc3c2s1`, the figure is -13.9% (inactive); as for `COc1cc2c(cc1OC)C(COc1ccc(F)cc1)N(C(=O)c1ccccc1F)CC2` (stereo not given), -11.8% (inactive); as for `CC(C)(C)OC(=O)N1CCC(c2c(C(=O)N3CCN(c4cccc(Cl)c4)CC3)cnn2-c2cccc(Cl)c2)CC1`, 26.6% (inactive).
Turning to `O=C1NC(=Nc2ccc(Cl)cc2)SC1Cc1cccc(Cl)c1Cl` (stereo not given), the activity change, negative = inhibition is -64.5% (active).
In the case of `Oc1cccc(C2c3[nH]c4ccccc4c3CCN2Cc2cnn(-c3ccccc3)c2)c1` (stereo not given), the activity change, negative = inhibition is 19.4% (inactive).
In the case of `C=CCN1C(=O)C(O)(CC(=O)c2ccccn2)c2ccccc21` (stereo not given), the activity change, negative = inhibition is 51.3% (inactive).
`CCOC(=O)C(CCOc1cccc(CC)c1)C(=O)OCC`: the activity change, negative = inhibition is -23.8% (inactive).
For the compound `COc1c(Cl)cc(C(=O)N(Cc2ccccc2F)C2CCS(=O)(=O)C2)cc1Cl` (stereo not given), the activity change, negative = inhibition is -5.18% (inactive).
As for `C=C(C)C(=O)O[C@H]1C/C(C)=C\C(=O)/C=C(\C)[C@H](O)[C@@H]2OC(=O)C(=C)[C@@H]21`, the figure is -98.8% (active); as for `ClC1(Cl)CC1CSc1ncn[nH]1` (stereo not given), 62.8% (inactive).
To `Cc1ccc(Cl)cc1NC(=O)Cc1ccc(-n2c(C)nc3cccnc32)cc1` belongs 0% (inactive); to `COc1cc(CC(=O)Nc2nc(-c3ccc(F)c(F)c3)cs2)cc(OC)c1OC`, -77.3% (active).
`Cc1c(NC(=O)CSc2cccc3cccnc23)c(=O)n(-c2ccccc2)n1C`: the activity change, negative = inhibition is -83.5% (active).
As for `COc1ccc(CCNC(=O)CSCc2ccc(Br)cc2)cc1OC`, the figure is -9.05% (inactive).
As for `C/C(CC(C)C)=N\Oc1nc(C)cc(C)n1`, the figure is -62.7% (active); as for `Cn1c(=O)sc2cc(NS(=O)(=O)c3ccc(C(C)(C)C)cc3)ccc21`, -1.79% (inactive).
Take `COc1cc(NC(=O)c2cc(C3CC3)nc3c2c(C)nn3-c2ccccc2)cc(OC)c1`: the activity change, negative = inhibition is -30% (inactive).
To `O=C(N/N=C/c1ccccn1)c1cccc(NC(=O)c2ccc(Cl)cc2)c1` belongs -69.8% (active).
Take `COC(=O)[C@@H]1[C@@H](CO)[C@@H]2Cn3c(cccc3=O)[C@H]1N2CC1CCCC1`: the activity change, negative = inhibition was 13.6% (inactive).
To `CCOC(=O)C1(C(F)(F)F)N=C(N(C)C)OC(N(C)C)=N1` belongs 9.94% (inactive); to `CN(C(=O)c1c(Cl)cnn1C)C12CC3CC(CC(C3)C1)C2`, -18.8% (inactive); to `COC(=O)c1ccc(CSc2nnc(N)s2)o1`, -25.6% (inactive).
As for `CCCc1ccc(OCc2ccc(C(=O)N/N=C/c3cccc([N+](=O)[O-])c3)o2)c(OC)c1`, the figure is -67.9% (active); as for `COc1cc(C(=O)Nn2c(CC(C)C)nc3ccccc3c2=O)cc(OC)c1OC`, 36.7% (inactive).
As for `COc1ccc(CC(=O)Nc2nc(-c3ccc(F)c(F)c3)cs2)cc1OC`, the figure is -78.6% (active); as for `CC(/C=C/c1ccco1)=N/NC(=O)C1COc2ccccc2O1` (stereo not given), 27.4% (inactive); as for `CC(C)NC(=O)C1CCC(Cn2c(=O)c3sccc3n(Cc3ccc(F)cc3)c2=O)CC1` (stereo not given), 23.5% (inactive).
As to `CCOC(=O)C1CCC(CN(Cc2ccc(OC)cc2)S(=O)(=O)c2ccc(F)c(C(=O)Nc3cc(C)ccc3C)c2)CC1` (stereo not given), the activity change, negative = inhibition is -8.08% (inactive).
Take `COc1ccc(NC(=O)CN(C)C(=O)c2n[nH]c3ccccc23)cc1`: the activity change, negative = inhibition was 5.1% (inactive).
As for `COc1cccc(NC(=O)C2CCN(c3cc(C)nc4c(-c5ccc(Cl)cc5)c(C)nn34)CC2)c1`, the figure is -5.4% (inactive); as for `COc1ccc(CNC(=O)C(C)n2nc(C)c3c(C)n(-c4ccccc4)nc3c2=O)c(OC)c1` (stereo not given), -15.4% (inactive) and -69.2% (active); as for `Cc1ccc(CN2CCC(CNC(=O)c3cnn(-c4ccccc4Cl)c3C3CCN(C(=O)OC(C)(C)C)CC3)CC2)cc1`, -65.8% (active).
As for `COc1ccccc1CCNC(=O)c1cccn1-c1nnc(N2CCCCC2)s1`, the activity change, negative = inhibition was -14.3% (inactive).
To `COc1ccc(CCNc2cc(N3CCN(C(=O)c4ccccc4OC)CC3)ccc2[N+](=O)[O-])cc1OC` belongs -94% (active); to `COc1cccc(/C=C2\Sc3ccc(C(=O)NCC4CCCO4)cc3N(C)C2=O)c1` (stereo not given), -14.4% (inactive); to `O=C(NCc1ccco1)c1ccc([N+](=O)[O-])cc1Cl`, -4.15% (inactive).
As for `O=C(CCCC(=O)N(CC(=O)NC1CCCC1)Cc1ccccc1Cl)Nc1ccccn1`, the figure is -99.6% (active); as for `COC(=O)c1cnn(-c2ccc(C(=O)Nc3ccc(OC(F)(F)F)cc3)cc2)c1N`, -14.8% (inactive).
On to `Cc1nn(C)c(C)c1CN(C(=O)CCc1nnc(Cc2c[nH]c3ccccc23)o1)C(C)C`, for which the activity change, negative = inhibition was 9.02% (inactive).
For the compound `Cc1nc2ccccc2nc(=O)c1NNc1ccc([N+](=O)[O-])cc1`, the activity change, negative = inhibition was 4.07% (inactive).
`COc1ccc(-c2c(C)c3ccc(O)c(CN4CCCC4)c3oc2=O)cc1OC`: the activity change, negative = inhibition was 8.47% (inactive).
To `COc1ccc(-c2cc(NCc3ccc(F)cc3)n3cnnc3n2)cc1` belongs -27.8% (inactive).
To `COc1ccc2cc(CNc3ccc(OC)c(OC)c3)c(=O)n(CC(=O)Nc3ccccc3F)c2c1` belongs 9.9% (inactive).
To `COc1ccc(NC(=O)N(C)C[C@@H]2OCCCC[C@@H](C)Oc3ccc(NC(=O)NC4CCCCC4)cc3C(=O)N([C@H](C)CO)C[C@@H]2C)cc1` belongs 1.75% (inactive); to `COC(=O)C[C@H]1C=C[C@H](NC(=O)c2ccc(F)cc2)[C@@H](CO)O1`, 21.6% (inactive); to `CCCCc1cc(=O)oc2c(C)c(OCC(=O)N3CCC(C(N)=O)CC3)ccc12`, -17.9% (inactive).
For the compound `CC1CCc2sc(C(=O)NCC(c3ccco3)N3CCCCC3)cc2C1` (stereo not given), the activity change, negative = inhibition is -61.7% (active).
As for `CCOC(=O)c1c(NC(=O)c2ccc(S(=O)(=O)N(CC)CC)cc2)sc2c1CCCCC2`, the figure is 49.3% (inactive); as for `COc1cc(-c2noc(-c3ccc(N4CCCC4)c([N+](=O)[O-])c3)n2)cc(OC)c1OC`, -6.79% (inactive); as for `COc1ccccc1NC(=O)c1cc(Cl)nnc1Cl`, -22.5% (inactive).
As for `CCn1c(Cc2cccs2)nnc1SCC(=O)c1ccc(C)cc1`, the figure is 47.4% (inactive); as for `Cc1nnsc1C(=O)N/N=C/c1cccc(C(F)(F)F)c1`, -22.9% (inactive); as for `Cc1cc2c(cc1S(=O)(=O)CCC(=O)Nc1ccc(OC(F)(F)F)cc1)OCC(=O)N2`, 5.03% (inactive).
With `Cc1c(Cl)cccc1NC(=O)Cn1cc(C(=O)c2cccs2)c2ccccc21`, the activity change, negative = inhibition was -95.6% (active).
To `COc1ccccc1N(C)S(=O)(=O)c1ccc(C(=O)NC2CCCCCC2)cc1` belongs -30.1% (inactive); to `Cc1ccc(Cl)cc1NC(=O)CSc1nccn1C`, -11.3% (inactive); to `Cc1cc(NC(=O)CSCc2ccccc2C)no1`, -34.5% (inactive).
